# RORgamma inh – qHTS for inhibitors of ROR gamma transcriptional activity; Nuclear receptor ROR-gamma (Mus musculus), P51450; Drosophila S2 Gal4-RORgamma UAS-luciferase reporter, 20 h; Potency, µM (titrated, usually from 53.6 µM), usual class: inhibitors; actives 5.4% (n = 310,000); AID 2551, 2010; note: nearly all actives have a fitted effect of over 60% in size
# Target sequence (P51450 whole entry, looked up, the tested form may be a part): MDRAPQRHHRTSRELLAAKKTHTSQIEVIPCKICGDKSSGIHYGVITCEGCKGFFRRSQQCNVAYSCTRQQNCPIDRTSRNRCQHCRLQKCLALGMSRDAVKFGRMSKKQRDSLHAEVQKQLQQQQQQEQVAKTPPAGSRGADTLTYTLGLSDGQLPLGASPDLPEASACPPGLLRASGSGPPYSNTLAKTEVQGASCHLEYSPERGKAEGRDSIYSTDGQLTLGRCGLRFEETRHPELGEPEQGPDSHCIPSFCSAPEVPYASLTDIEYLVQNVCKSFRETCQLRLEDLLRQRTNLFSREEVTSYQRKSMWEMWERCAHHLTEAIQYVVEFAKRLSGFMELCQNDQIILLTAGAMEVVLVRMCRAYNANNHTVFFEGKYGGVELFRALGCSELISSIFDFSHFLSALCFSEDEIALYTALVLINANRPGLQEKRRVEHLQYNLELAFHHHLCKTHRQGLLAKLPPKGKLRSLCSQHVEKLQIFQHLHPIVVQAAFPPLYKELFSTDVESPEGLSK
#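 Schneider cells (Drosophila), stable Gal4 DBD–ROR gamma + UAS-luc; 1 hr cmpd preincubation; Cu2+ induction 700 uM final; 20 hr ambient; luminescence.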
# ELG1 DNA repair – qHTS screen for small molecules that inhibit ELG1-dependent DNA repair in human embryonic kidney (HEK293T) cells expressing luciferase-tagged ELG1; Potency, µM (titrated, usually from 46.1 µM), hits mostly inhibitors; actives 2.3% (n = 330,000); HEK293T ELG1-luciferase reporter, luminescence, 16 h; DNA damage induced by 5-fluorouridine; note: nearly all actives have a fitted effect of over 55% in size
#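 Luminescence from the luciferase reporter, measured 30 min after ONE-Glo reagent at room temperature, was the read-out. Beforehand, 2,000 cells per well were exposed for 16 hr at 37 °C to 5-fluorouridine together with compound or vehicle.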
# DT40 TDP1 no CPT – qHTS for Inhibitors of human tyrosyl-DNA phosphodiesterase 1 (TDP1): qHTS in cells in absence of CPT | DT40 Tdp1-/- hTDP1 cells, no CPT, ATP luminescence, 48 h | Potency, µM (top dose mostly 46.2 µM), most hits filed as inhibitors | actives 15% (n = 420,000); note: nearly all actives have a fitted effect of over 55% in size
#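 Cells were dispensed at 400 per well, compounds added by pin tool, plates incubated ≥48 hr at 37 °C, then CellTiter-Glo added for 30 min at room temperature before luminescence reading. Line: DT40 Tdp1-/- complemented with hTDP1; camptothecin omitted.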
# IL-1B inflam inh – qHTS for Inhibitors of Inflammasome Signaling: IL-1-beta AlphaLISA Primary Screen. THP-1 LPS/ATP IL-1B secretion, AlphaLISA, 16 h; hits give low values. activity change, % at 57.5 µM. actives 4.7% (n = 360,000). AID 743279, 2014; in the data active = activity change below about -50%; inconclusive = mostly about -30% to -49%
#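 Secreted IL-1B measured by AlphaLISA bead assay after 16 h compound exposure of THP-1 cells; compounds (final up to 57.5 uM) added 1 h before LPS (250 ng/mL) and ATP (1.25 mM) stimulation; lower signal means less secretion.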
# VP16 counter – VP16 counterscreen qHTS for inhibitors of ROR gamma transcriptional activity; Drosophila S2 Gal4-VP16 UAS-luciferase, luminescence, 20 h; Potency, µM (top dose mostly 53.6 µM), most hits filed as inhibitors; actives 3.5% (n = 310,000);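 note: Gal4-VP16 expression switched on by copper sulfate through the metallothionein promoter; nearly all actives have a fitted effect of over 50% in size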
# TDP1 cell CPT – qHTS for Inhibitors of human tyrosyl-DNA phosphodiesterase 1 (TDP1): qHTS in cells in presence of CPT; chicken DT40 Tdp1-/-;hTDP1 cells + 20 nM CPT, ATP luminescence, 48 h; Potency, µM (titrated, usually from 46.2 µM), most hits filed as inhibitors; actives 12% (n = 420,000); AID 686979, 2013; note: nearly all actives have a fitted effect of over 55% in size
#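 Cell growth measured by CellTiter-Glo luminescence after a minimum 48 h, 37 C compound exposure with 20 nM CPT in Tdp1-knockout DT40 cells stably expressing hTDP1, seeded 400/well; qHTS titration format.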
# Numbers stand for hits; 0 = inactive; ? = inconclusive; - = no result shown; [ ] = remark or other dose. The list is not random: actives were taken first. Their share in the collection is about 21%. Unless noted, calls come from the whole dose curve; as a rule, active = well fitted curve in the direction sought with a large enough effect; inconclusive = small, poorly fitted or top-dose-only effect, or another doubt; inactive = no such curve, though single readings can be large; an effect the other way counts as inactive or inconclusive.
SMILES,RORgamma inh,ELG1 DNA repair,DT40 TDP1 no CPT,IL-1B inflam inh,VP16 counter,TDP1 cell CPT
COc1ccc(NC(=O)c2c(C)oc3ccc(O)c(CN4CCC(C)CC4)c23)cc1,-,-,14.6µM,-,-,10.3µM
Cc1cccc(NC(=O)CCN2CCN(C/C=C/c3ccccc3)CC2)c1,0,?,21µM,-77,0,?
C=CCCCCCCCCc1nc(SCC(=O)O)n[nH]1,0,0,0,0,0,0
c1ccc(COc2ncnc3c2ncn3CCCNCC(c2ccccc2)c2ccccc2)cc1,-,-,16µM,-94,-,26µM
CCOC(=O)N1CCc2c(sc(NCc3sccc3C)c2C(=O)Nc2ccccc2OCC)C1,-,-,23µM,-,-,?
CCN(c1ccccc1)S(=O)(=O)c1ccc(NC(=O)c2cc(=O)c3c(C)cc(C)cc3o2)cc1,-,-,0,-,-,0
CC(C)c1ccc(NC(=O)N2CCCC2C(=O)Nc2ccc(-n3cnnn3)cc2)cc1 (stereo not given),0,0,0,0,0,0
O=C(O)C1C2CCCCC2=C2CCCCC2C1C(=O)c1ccccc1 (stereo not given),0,0,0,0,0,0
CCc1ccc(N=CC23c4ccccc4C(c4ccccc42)C2C(=O)N(c4ccc(OC)cc4)C(=O)C23)cc1 (stereo not given),0,0,18.4µM,0,0,?
COc1ccc(C(=O)NCCNC(=O)c2ccc(OC)cc2)cc1,-,-,0,0,-,0
O=C1N[C@@H](Cc2ccccc2)COC(=O)[C@@H](Cc2ccc(F)cc2)CC/C=C/C[C@@H]1CC(=O)N(CCO)Cc1ccccc1,-,?,?,0,-,?
CCCCC1CCC(C(=O)N(CCOC)c2c(N)n(CCCC)c(=O)[nH]c2=O)CC1 (stereo not given),-,0,?,0,-,?
Cc1ccc2oc(C(=O)Nc3nnc(CC(C)C)s3)c(C)c2c1,7.1µM,?,0,0,0,?
Cn1cccc1/C=C1\CCc2ccccc2C1=O,13µM,?,?,?,0,?
CC1CCN(c2ccc(C(=O)Nc3ccc4c(c3)OCO4)cc2[N+](=O)[O-])CC1,?,?,9.2µM,-141,0,10µM
Cc1csc(SCC(=O)N2CCOc3ccc(C(O)C4CCCCC4)cc3C2)n1 (stereo not given),-,-,20.6µM,-,-,?
COc1ccc(OC)c(N/C(N)=N/c2nc(C)cc(C)n2)c1,0,?,18µM,-77,0,?
CCOC(=O)Nc1ccccc1C(=O)N1CCOCC1,0,0,0,0,0,0
Cc1ccc2sc(N(CCCN(C)C)C(=O)c3ccc(S(=O)(=O)N4CCc5ccccc5C4)cc3)nc2c1C,-,0,4.11µM,-82.4,-,4.61µM
CCOC(=O)C1(Cc2cccc(Cl)c2)CCCN(C(=O)c2ccc(COC)s2)C1 (stereo not given),0,0,21µM,?,0,23µM
COc1cccc(OC)c1OCCCCN1CCCC1,0,0,0,0,0,0
O=C(COC(=O)c1ccc(N2CCOCC2)c([N+](=O)[O-])c1)Nc1ccc2c(c1)OCO2,0,0,?,0,0,0
O=C(N[C@@H](Cc1ccccc1)C(=O)OCc1ccccc1)c1nc[nH]c1C(=O)NC(c1ccccc1)c1ccccc1,3.5µM,0,?,0,5.6µM,?
COc1ccc(C(=O)n2cc(C(=O)c3cc(C)ccc3O)cn2)cc1,0,?,0,0,0,0
